# Data published in PubChem BioAssay (EPA / NIEHS).
# Inconclusive results are not listed. Active and inactive are the calls of the source. The calls were made as follows: active = hit-call score of the fitted dose curve at least 0.9, where 1 is the maximum; inconclusive = response in the unintended direction; inactive = score below 0.9.
# Columns and labels:
# [1] = molecular target: Androgen Receptor/SRC-1 Co-activator, AR (gene 367) (UniProt P10275); experiment: OT_AR_ARSRC1_0960: Odyssey Thera (OT) 16-hour HEK293T Protein-Complementation Assay for Androgen Receptor/SRC-1 Co-activator (AID 2283353);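 also: actives raise the signal above DMSO so potency reflects increased AR and SRC-1 complex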
# Method in brief: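 Stable HEK293T line carries AR and SRC-1 each linked to a Venus fragment; chemicals are applied for 16 h, cells imaged at two wavelengths, and the 488 nm nucleus/cytoplasm ratio is taken as the signal, rising relative to DMSO.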
# [2] = molecular target: Androgen Receptor/SRC-1 Co-activator, AR (gene 367) (UniProt P10275); experiment: OT_AR_ARSRC1_0480: Odyssey Thera (OT) 8-hour HEK293T Protein-Complementation Assay for Androgen Receptor/SRC-1 Co-activator (AID 2283354);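 also: hits raise the complementation signal above DMSO so AC50 marks enhancers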
# Method in brief: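 Reconstituted split-Venus YFP signal from AR–SRC-1 interaction, read by imaging 8 h post-dose in stable HEK293T lines. The 488 nm nucleus-to-cytoplasm ratio (≥400 cells/image) was fitted upward against DMSO.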
# [3] = molecular target: Estrogen receptor beta (Homo sapiens) (UniProt Q92731); experiment: OT_ER_ERbERb_0480: Odyssey Thera (OT) 8-hour HEK293T Protein-Complementation Assay for Estrogen Receptor-beta/-beta Homodimer (AID 2283357);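 also: active means signal gain over DMSO baseline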
# Method in brief: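 ER-beta LBD homodimer PCA stably expressed in HEK293T; 8 h compound exposure, then formaldehyde fixation and Draq5 staining. Gain in nuclear/cytoplasmic fluorescence intensity versus DMSO vehicle, read on laser scanning cytometer.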
# [4] = molecular target: Glucocorticoid receptor (Homo sapiens) (UniProt P04150); experiment: NVS_NR_hGR: NovaScreen (NVS) Nuclear Receptor Binding Assay for human Glucocorticoid Receptor (GR) (AID 2283363);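 as to AC50: activity is loss of specific radioligand binding signal relative to DMSO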
# Method in brief: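 Compounds first tested in duplicate at 25 uM, actives followed up in concentration series. Binding to extracted GR protein measured as competitive radioligand displacement, filter scintillation read 16 h post-dosing, normalised to DMSO.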
# [5] = tested on: guinea pig Dopamine Transporter (DAT), gene 100714898; experiment: NVS_TR_gDAT: NovaScreen (NVS) Transporter Assay for guinea pig Dopamine Transporter (DAT) (AID 2283369);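 also: active compounds lower bound radioligand signal relative to DMSO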
# Method in brief: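 Radioligand displacement on membranes from guinea pig striatum, 2 h exposure, bound label counted by filtration and scintillation. Tested at 25 uM in duplicate, then actives in concentration series to 50 uM; DMSO as negative control.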
# [6] = molecular target: Peroxisome proliferator-activated receptor gamma (Homo sapiens) (UniProt P37231); experiment: NVS_NR_hPPARg: NovaScreen (NVS) Nuclear Receptor Binding Assay for human Peroxisome Proliferator-activated Receptor gamma (PPARg) (AID 2283370)
# Method in brief: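 Fluorescence polarization readout of ligand binding to extracted human PPARg, measured at 2 h. Duplicate single-point screen at 25 uM, then concentration-series retesting; activity defined as signal loss versus DMSO.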
# [7] = tested on: rat Norepinephrine Transporter (NET), gene 83511; experiment: NVS_TR_rNET: NovaScreen (NVS) Transporter Assay for rat Norepinephrine Transporter (NET) (AID 2283373)
# Method in brief: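 Competitive radioligand displacement at the rat NET using forebrain membrane preparations, 1 h incubation, filter-based scintillation readout. Primary testing in duplicate at a single 25 uM concentration; confirmed actives retested across concentrations.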
# [8] = molecular target: human Dopamine Transporter (DAT), SLC6A3 (gene 6531) (UniProt Q01959); experiment: NVS_TR_hDAT: NovaScreen (NVS) Transporter Assay for human Dopamine Transporter (DAT) (AID 2283374);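 also: activity means loss of bound radioligand signal relative to DMSO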
# Method in brief: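 Duplicate single-point screening at 25 uM preceded concentration-series follow-up of actives. Binding was measured by competitive displacement of a radioligand from DAT protein, filter-counted by scintillation 1 h after dosing. Decrease relative to DMSO taken as activity.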
# [9] = molecular target: rat Serotonin Transporter (SERT), Slc6a4 (gene 25553) (UniProt P31652); experiment: NVS_TR_rSERT: NovaScreen (NVS) Transporter Assay for rat Serotonin Transporter (SERT) (AID 2283375)
# Method in brief: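 Radioligand binding with competitive displacement on rat forebrain membrane preparations, counted by filtration and scintillation after 1 h. Primary single-point duplicates at 25 uM; active chemicals followed up in concentration-response. DMSO served as baseline.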
# [10] = molecular target: PGR (gene 5241) (UniProt P06401); experiment: NVS_NR_hPR: NovaScreen (NVS) Nuclear Receptor Binding Assay for human Progestron Receptor (PR) (AID 2283360);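 also: active means loss of bound radioligand signal versus DMSO baseline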
# Method in brief: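 Cell-free radioligand binding using receptor protein extracted from T47D cells, read by scintillation counting 18 hours after dosing. Loss of signal relative to DMSO baseline indicates displacement; primary screen single concentration 25 uM in duplicate, actives followed in concentration series.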
# [11] = molecular target: Estrogen receptor (Homo sapiens) + Estrogen receptor beta (Homo sapiens) (UniProt P03372+Q92731); experiment: OT_ER_ERaERb_1440: Odyssey Thera (OT) 24-hour HEK293T Protein-Complementation Assay for Estrogen Receptor-alpha/-beta Homodimer (AID 2283356);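 also: heteromer of ER alpha and ER beta binding domains; hits raise reporter fluorescence and both agonists and antagonists give an increase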
# Method in brief: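 Fragment complementation between ER alpha (310-547) and ER beta (263-489) ligand-binding domains in HEK293T cells; signal read 24 h post-dosing by laser scanning cytometer. Gain of fluorescence relative to DMSO fitted.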
# [12] = molecular target: human Adenosine Transporter (Adot), SLC29A1 (gene 2030) (UniProt Q99808); experiment: NVS_TR_hAdoT: NovaScreen (NVS) Transporter Assay for human Adenosine Transporter (Adot) (AID 2283368)
# Method in brief: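 Binding displacement on U937 extracted protein, read 1 h post-dose by filtration and scintillation counting. Primary duplicate test at 25 uM, then singleton concentration series with 50 uM top; DMSO baseline.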
# [13] = molecular target: Nuclear receptor subfamily 1 group I member 2 (Homo sapiens) (UniProt O75469); experiment: NVS_NR_hPXR: NovaScreen (NVS) Nuclear Receptor Binding Assay for human Pregnane X Receptor (PXR) (AID 2283365);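 also: a drop in FRET signal versus DMSO baseline means the compound binds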
# Method in brief: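 Human PXR binding measured by TR-FRET in a cell-free format, 2 h exposure. Single-concentration duplicates at 25 uM preceded concentration-response retests of actives; endpoint fitted positively relative to DMSO, loss of signal indicating binding.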
# [14] = molecular target: human Serotonin Transporter (SERT), SLC6A4 (gene 6532) (UniProt P31645); experiment: NVS_TR_hSERT: NovaScreen (NVS) Transporter Assay for human Serotonin Transporter (SERT) (AID 2283372)
# Method in brief: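 Human platelet membrane preparation; displacement of radioligand from serotonin transporter measured after 1 h by filtration and scintillation counting. Single 25 uM duplicate screen, then concentration series for actives, with DMSO as negative baseline.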
# [15] = molecular target: rat Mineralocorticoid Receptor (MR), Nr3c2 (gene 25672) (UniProt P22199); experiment: NVS_NR_rMR: NovaScreen (NVS) Nuclear Receptor Binding Assay for rat Mineralocorticoid Receptor (MR) (AID 2283355)
# Method in brief: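 Primary HTS ran in duplicate at a single 25 uM concentration, with concentration-series follow-up for actives. Receptor source: adrenalectomized rat brain supernatant, cell-free. Radioligand displacement read by scintillation at 24 h, relative to DMSO baseline.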
# Chain of Androgen Receptor/SRC-1 Co-activator, AR (gene 367) (P10275 whole entry, looked up, the tested form may be a part): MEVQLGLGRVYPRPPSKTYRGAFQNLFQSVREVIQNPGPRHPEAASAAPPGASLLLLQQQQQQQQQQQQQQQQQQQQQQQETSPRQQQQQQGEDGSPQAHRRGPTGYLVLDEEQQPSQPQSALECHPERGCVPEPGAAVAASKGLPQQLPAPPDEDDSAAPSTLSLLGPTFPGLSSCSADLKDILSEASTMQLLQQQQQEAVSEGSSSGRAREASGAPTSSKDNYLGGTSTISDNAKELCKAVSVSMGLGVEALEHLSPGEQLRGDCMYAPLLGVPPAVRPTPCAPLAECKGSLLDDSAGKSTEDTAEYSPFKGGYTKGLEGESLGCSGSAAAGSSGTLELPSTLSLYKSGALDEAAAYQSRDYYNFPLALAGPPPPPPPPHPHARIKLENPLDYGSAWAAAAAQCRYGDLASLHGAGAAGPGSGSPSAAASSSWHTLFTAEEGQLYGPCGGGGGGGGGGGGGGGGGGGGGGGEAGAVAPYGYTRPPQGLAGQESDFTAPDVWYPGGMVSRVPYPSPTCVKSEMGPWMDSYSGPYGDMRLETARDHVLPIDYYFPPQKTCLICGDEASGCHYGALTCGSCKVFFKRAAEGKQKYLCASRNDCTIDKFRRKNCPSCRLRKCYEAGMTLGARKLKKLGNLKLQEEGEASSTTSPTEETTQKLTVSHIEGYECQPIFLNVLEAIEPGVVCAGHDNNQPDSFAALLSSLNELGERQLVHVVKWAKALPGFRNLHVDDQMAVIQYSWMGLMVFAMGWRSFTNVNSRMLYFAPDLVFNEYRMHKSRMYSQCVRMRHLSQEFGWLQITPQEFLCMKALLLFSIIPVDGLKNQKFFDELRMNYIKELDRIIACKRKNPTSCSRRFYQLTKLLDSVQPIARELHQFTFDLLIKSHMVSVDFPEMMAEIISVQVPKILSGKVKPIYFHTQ
# Chain of Glucocorticoid receptor (Homo sapiens) (P04150 whole entry, looked up): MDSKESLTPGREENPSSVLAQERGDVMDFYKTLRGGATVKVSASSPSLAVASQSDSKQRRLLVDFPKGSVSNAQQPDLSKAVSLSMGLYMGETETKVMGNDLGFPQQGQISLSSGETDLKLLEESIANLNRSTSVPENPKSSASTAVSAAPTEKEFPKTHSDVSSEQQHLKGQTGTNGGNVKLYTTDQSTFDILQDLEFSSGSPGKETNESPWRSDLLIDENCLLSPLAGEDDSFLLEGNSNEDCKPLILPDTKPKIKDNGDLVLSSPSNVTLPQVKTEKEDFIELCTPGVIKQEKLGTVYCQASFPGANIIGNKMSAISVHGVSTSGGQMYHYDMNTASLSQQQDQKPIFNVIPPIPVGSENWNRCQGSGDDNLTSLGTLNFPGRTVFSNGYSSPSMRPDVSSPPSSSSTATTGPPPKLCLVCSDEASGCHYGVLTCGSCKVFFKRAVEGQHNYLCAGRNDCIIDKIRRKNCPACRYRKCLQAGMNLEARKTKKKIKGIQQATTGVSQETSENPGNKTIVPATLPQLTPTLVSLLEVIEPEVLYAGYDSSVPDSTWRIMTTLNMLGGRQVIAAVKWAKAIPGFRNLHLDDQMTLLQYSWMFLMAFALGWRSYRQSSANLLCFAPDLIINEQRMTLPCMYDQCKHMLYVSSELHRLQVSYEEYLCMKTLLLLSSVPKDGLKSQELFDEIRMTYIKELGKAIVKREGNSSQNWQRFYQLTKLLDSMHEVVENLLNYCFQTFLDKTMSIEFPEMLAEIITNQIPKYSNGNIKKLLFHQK
# Chain of Peroxisome proliferator-activated receptor gamma (Homo sapiens) (P37231 whole entry, looked up): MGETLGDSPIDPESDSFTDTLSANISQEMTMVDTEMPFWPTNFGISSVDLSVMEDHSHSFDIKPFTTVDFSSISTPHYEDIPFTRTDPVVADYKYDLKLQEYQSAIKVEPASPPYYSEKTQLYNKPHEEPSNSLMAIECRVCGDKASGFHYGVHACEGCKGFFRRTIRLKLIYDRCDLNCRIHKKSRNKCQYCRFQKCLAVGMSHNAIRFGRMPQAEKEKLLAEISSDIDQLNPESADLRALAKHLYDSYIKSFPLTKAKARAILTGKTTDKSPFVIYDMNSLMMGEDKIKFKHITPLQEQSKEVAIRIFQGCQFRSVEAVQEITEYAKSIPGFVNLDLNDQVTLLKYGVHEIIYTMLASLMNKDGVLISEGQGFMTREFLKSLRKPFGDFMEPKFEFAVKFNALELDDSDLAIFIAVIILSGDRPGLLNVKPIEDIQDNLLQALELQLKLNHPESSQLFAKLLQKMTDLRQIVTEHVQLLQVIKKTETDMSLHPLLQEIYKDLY
# Chain of Estrogen receptor beta (Homo sapiens) (Q92731 whole entry, looked up, the tested form may be a part): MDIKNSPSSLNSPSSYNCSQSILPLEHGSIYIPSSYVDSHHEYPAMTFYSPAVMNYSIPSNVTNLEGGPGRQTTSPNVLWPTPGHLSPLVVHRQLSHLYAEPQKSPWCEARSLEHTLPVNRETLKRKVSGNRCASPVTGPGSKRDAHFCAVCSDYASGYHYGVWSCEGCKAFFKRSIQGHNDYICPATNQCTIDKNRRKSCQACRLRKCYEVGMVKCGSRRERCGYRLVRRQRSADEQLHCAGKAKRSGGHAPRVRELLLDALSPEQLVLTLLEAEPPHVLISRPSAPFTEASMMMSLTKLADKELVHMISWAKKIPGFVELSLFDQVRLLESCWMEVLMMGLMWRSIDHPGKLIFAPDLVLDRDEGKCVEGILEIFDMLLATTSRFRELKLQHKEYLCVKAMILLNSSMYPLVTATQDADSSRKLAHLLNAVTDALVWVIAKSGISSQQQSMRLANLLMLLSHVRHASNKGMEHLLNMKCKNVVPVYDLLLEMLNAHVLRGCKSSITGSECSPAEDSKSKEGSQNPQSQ
# Chain of Estrogen receptor (Homo sapiens) + Estrogen receptor beta (Homo sapiens) (P03372 whole entry, looked up, the tested form may be a part): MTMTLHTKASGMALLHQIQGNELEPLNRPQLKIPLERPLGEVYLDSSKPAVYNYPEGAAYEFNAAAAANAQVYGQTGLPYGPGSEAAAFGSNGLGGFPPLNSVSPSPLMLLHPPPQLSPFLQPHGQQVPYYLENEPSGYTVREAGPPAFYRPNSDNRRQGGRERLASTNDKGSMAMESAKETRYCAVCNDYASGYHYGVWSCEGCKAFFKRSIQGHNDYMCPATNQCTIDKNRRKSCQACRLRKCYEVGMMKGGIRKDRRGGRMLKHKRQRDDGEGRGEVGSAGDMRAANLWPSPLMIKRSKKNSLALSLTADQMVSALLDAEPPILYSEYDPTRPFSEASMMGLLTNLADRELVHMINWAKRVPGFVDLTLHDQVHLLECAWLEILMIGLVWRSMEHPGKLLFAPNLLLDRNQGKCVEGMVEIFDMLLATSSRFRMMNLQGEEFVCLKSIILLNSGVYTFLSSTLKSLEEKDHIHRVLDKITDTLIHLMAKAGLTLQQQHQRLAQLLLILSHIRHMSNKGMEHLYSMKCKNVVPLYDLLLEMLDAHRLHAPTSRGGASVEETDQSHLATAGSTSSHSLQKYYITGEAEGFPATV
# Chain of Estrogen receptor (Homo sapiens) + Estrogen receptor beta (Homo sapiens) (Q92731 whole entry, looked up, the tested form may be a part): as the sequence (Q92731 whole entry, looked up, the tested form may be a part) above
# Chain of PGR (gene 5241) (P06401 whole entry, looked up): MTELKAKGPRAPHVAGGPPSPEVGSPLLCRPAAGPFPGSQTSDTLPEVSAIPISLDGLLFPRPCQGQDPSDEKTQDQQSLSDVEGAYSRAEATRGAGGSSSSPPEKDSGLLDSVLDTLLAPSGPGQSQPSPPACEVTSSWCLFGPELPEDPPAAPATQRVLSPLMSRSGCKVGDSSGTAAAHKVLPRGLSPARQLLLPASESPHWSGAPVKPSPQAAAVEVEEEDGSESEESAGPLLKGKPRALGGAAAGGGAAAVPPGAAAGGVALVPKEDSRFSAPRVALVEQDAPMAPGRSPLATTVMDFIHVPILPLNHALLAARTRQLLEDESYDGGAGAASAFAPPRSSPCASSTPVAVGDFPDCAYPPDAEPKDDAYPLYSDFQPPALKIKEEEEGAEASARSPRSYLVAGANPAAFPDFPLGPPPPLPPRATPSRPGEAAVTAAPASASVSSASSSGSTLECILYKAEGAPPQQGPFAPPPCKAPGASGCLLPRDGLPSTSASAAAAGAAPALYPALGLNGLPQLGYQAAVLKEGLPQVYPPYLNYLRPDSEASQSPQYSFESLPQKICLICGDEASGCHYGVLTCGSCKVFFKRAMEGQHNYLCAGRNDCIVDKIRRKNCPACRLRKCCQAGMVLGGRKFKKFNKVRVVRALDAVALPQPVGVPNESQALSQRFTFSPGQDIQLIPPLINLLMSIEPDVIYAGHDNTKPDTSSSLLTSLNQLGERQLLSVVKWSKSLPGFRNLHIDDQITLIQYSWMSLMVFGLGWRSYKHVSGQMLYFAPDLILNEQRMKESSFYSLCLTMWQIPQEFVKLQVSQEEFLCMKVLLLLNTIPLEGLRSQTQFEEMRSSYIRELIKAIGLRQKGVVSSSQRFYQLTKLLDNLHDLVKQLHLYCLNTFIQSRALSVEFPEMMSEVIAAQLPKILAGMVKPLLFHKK
# Chain of Nuclear receptor subfamily 1 group I member 2 (Homo sapiens) (O75469 whole entry, looked up): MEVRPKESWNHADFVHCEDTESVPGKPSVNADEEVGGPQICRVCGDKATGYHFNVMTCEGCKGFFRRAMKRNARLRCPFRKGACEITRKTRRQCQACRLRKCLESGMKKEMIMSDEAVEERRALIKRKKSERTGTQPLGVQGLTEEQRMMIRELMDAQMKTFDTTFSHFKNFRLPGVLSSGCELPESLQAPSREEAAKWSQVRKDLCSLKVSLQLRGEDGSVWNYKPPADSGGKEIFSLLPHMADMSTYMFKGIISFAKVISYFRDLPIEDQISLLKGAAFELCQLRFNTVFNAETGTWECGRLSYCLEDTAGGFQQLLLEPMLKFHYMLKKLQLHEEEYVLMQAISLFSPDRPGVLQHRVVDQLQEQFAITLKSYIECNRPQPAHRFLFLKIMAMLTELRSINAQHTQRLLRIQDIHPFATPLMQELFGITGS
smiles,measurement,setting,value
Oc1ccc2ccccc2c1,outcome,[1],inactive
same,outcome,[2],inactive
same,AC50,[3],37.7 µM (active)
same,outcome,[4],inactive
same,AC50,[5],21.3 µM (active)
same,outcome,[6],inactive
same,AC50,[7],7.87 µM (active)
same,AC50,[8],10.1 µM (active)
same,AC50,[9],8.73 µM (active)
Cc1c2ccccc2c(C)c2c1ccc1ccccc12,AC50,[1],13.7 µM (active)
same,AC50,[2],11.6 µM (active)
same,outcome,[3],inactive
same,AC50,[10],15.6 µM (active)
same,AC50,[4],15.3 µM (active)
same,outcome,[6],inactive
CCN(Cc1cccnc1)C(=O)c1cccc(Cl)c1[C@]1(C)C(=O)N(Cc2ccc(OC)cc2OC)c2ccc(Cl)cc21,AC50,[1],2.59 µM (active)
same,outcome,[2],inactive
same,outcome,[11],inactive
same,outcome,[3],inactive
same,AC50,[10],9.73 µM (active)
same,AC50,[4],4.93 µM (active)
same,AC50,[12],1.55 µM (active)
NC(=O)c1nc(-c2cccc(-c3cc(F)ccc3OCC(F)(F)C(F)(F)F)c2)n[nH]1,AC50,[1],50 µM (active)
same,AC50,[2],50 µM (active)
same,outcome,[11],inactive
same,outcome,[13],inactive
O=C(O)Cn1c(=O)n(Cc2ccc(Br)cc2F)c(=O)c2ccc(Cl)cc21,outcome,[1],inactive
same,outcome,[11],inactive
same,outcome,[3],inactive
same,AC50,[6],42.4 µM (active)
CN(C[C@@H](CC[N+]12CCC(C3CCCCC3)(CC1)CC2)c1ccc(Cl)c(Cl)c1)C(=O)c1cc(C(F)(F)F)cc(C(F)(F)F)c1,AC50,[1],21.3 µM (active)
same,AC50,[2],20.9 µM (active)
same,outcome,[10],inactive
same,AC50,[4],6.49 µM (active)
same,AC50,[13],25 µM (active)
same,AC50,[14],17.5 µM (active)
same,AC50,[8],1.95 µM (active)
same,AC50,[9],16.7 µM (active)
O=C(Nc1ccc(Cl)cc1)Nc1ccc(Cl)c(Cl)c1,AC50,[1],4.86 µM (active)
same,outcome,[2],inactive
same,outcome,[11],inactive
same,outcome,[3],inactive
same,outcome,[14],inactive
O=C(O)c1ccccc1-n1cc(C(=O)O)c(=O)c2cc(Nc3c(F)cc(F)cc3Cl)c(Cl)cc21,outcome,[15],inactive
same,outcome,[11],inactive
same,AC50,[4],25 µM (active)
same,outcome,[6],inactive
